Sm TGR inh = inhibitors of Schistosoma mansoni thioredoxin glutathione reductase. actives 3% (n = 360,000). purified TGR, DTNB reduction, TNB absorbance 405 nm. Q962Y6. Potency, µM (highest dose often 114 µM), without a hit: top-dose activity change, negative = inhibition, usual class: inhibitors; further: potency means the concentration at half of the fitted maximal effect; nearly all actives have a fitted effect of over 60% in size
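First, TGR (20 nM dispensed) and NADPH were mixed with compound. Second, a 15 min room-temperature incubation followed. Third, further NADPH and then DTNB were added to start the reaction. Finally, TNB absorbance was monitored kinetically.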
HCMV antiviral = human cytomegalovirus inhibition; HFF cells, HCMV-luciferase reporter, 72 h; hits give low values; activity change, negative = inhibition, % at 57.5 µM; actives 4.5% (n = 410,000); AID 1259415; in the data active means activity change below about -60%; inconclusive means no clear call, values can overlap the other calls; inactive means above about -39%
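Two compound doses tested in HFFs infected with HCMV-luciferase, MOI 1 PFU/cell, 72 h at 37C. Lysate luminescence read with OneGlo; data normalized against buffer-only and 10uM Salinomycin inhibitor controls.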
Pf growth 96h = inhibits malaria parasite growth, 96 h. P. falciparum luciferase reporter growth, 96 h. Potency, µM (doses to about 28.7 µM), without a hit: top-dose activity change, negative = inhibition, most hits filed as inhibitors. actives 6.9% (n = 320,000). AID 504834; further: potency means the concentration at half of the fitted maximal effect
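Infected RBCs, 2% Hct / 0.05% parasitemia final; luciferase-reporter P. falciparum; cpd 96 h, 37 C, 5% CO2; luciferase detection reagent; luminescence.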
Pf growth 48h = inhibits P. falciparum growth in the first generation, 48 h; P. falciparum luciferase growth in erythrocytes, 48 h; Potency, µM (highest dose often 28.7 µM), for the others: at the highest dose activity change, negative = inhibition, most hits filed as inhibitors; actives 5.9% (n = 310,000); further: potency means the concentration at half of the fitted maximal effect
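A one-generation exposure of luciferase-tagged malaria parasites in RPMI 1640/Albumax erythrocyte culture, 37 C and 5% CO2. Inhibition is inferred from decreased luminescence after adding detection reagent.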
Giardia FBPA inh = Giardia lamblia aldolase inhibition | A8B2U2 | purified Giardia FBPA | Potency, µM (titrated, usually from 59.6 µM), inactives show top-dose activity, negative = inhibition, usual class: inhibitors | actives 0.71% (n = 290,000) | AID 2451; further: potency means the concentration at half of the fitted maximal effect; nearly all actives have a fitted effect of over 55% in size
Target sequence (A8B2U2 whole entry, looked up): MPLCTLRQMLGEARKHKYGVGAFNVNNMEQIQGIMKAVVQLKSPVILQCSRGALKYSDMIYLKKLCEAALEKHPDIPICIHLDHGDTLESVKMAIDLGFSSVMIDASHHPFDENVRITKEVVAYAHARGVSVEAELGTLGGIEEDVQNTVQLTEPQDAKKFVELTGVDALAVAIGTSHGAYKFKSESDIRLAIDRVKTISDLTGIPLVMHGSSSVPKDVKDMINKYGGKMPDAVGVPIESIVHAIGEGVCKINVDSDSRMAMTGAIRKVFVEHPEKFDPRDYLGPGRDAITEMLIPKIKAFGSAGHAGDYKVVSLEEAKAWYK
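40 nM FBPA preincubated 10 min at RT with compound (up to 57.5 uM final), then substrate plus GAPDH/TPI/NAD/arsenate coupling and diaphorase/resazurin added. Fluorescence read after 20 min at RT, 525/598 nm.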
An asterisk follows results filed as active; ? = inconclusive; . = not tested or not shown; [ ] = another dose, or the depositor's remark. Rows were chosen to be rich in hits. Some 14% of all compounds tested hit in one or more screens of this group. Unless noted, the call rests on the fitted dose curve; in most records, active means well fitted curve in the direction sought with a large enough effect; inconclusive means small, poorly fitted or top-dose-only effect, or another doubt; inactive means no such curve, though single readings can be large; an effect the other way counts as inactive or inconclusive. On the % scale 0 is the no-effect control and ±100 the full control effect.

SMILES | Sm TGR inh | HCMV antiviral | Pf growth 96h | Pf growth 48h | Giardia FBPA inh
CCOC(=O)C1CCN(C(=O)CN(c2cc(OC)ccc2OC)S(=O)(=O)c2ccccc2)CC1 | -26.4% | 6.5 | ? | 13.1µM* | -1.7%
Cc1cc(C)nc(NC(=O)c2ccc(COc3ccccc3Cl)cc2)c1 | 3.4% | -8.7 | 9.28µM* | -5.5% | -7.8%
COc1ccc(OC)c(C2=Nn3c(nnc3C3CCCCC3)SC2)c1 | 0.1% | ? | 9.28µM* | ? | 2.5%
Cn1c(N)c(C(=O)COC(=O)/C=C/c2ccc(Cl)cc2)c(=O)n(C)c1=O | -6.5% | -29.7 | -22.6% | ? | .
Cc1cc(C)c2c(N)c(C(=O)NN3CC(=O)N(c4ccccc4)CC3=O)sc2n1 | -2.8% | 23.7 | 0.0% | -6.2% | -18.9%
Cn1c(=O)c2c(-c3ccccc3)n(Cc3ccccn3)cc2n(C)c1=O | 28.2µM* | 8.8 | . | 2.5% | -10.6%
Cc1ccc(C(=O)Nc2ccc(S(=O)(=O)NCc3ccco3)cc2)cc1 | 50.1µM* | 29.5 | 12.9% | . | -3.6%
CC1(c2nnc(-c3ccncc3)o2)CC(c2cccc(Cl)c2)=NO1 (centres undefined) | . | -10.7 | . | . | .
O=[N+]([O-])c1ccccc1Oc1ccc(S(=O)(=O)N2CCOCC2)cc1 | 2.1% | 2.6 | ? | ? | .
Nc1nonc1-n1nnc(C(=O)N/N=C/c2cccc(F)c2)c1-c1ccccc1 | -1.4% | -19.0 | ? | 5.22µM* | -20.9%
Nc1nonc1-n1nnc(C(=O)N/N=C/c2ccccn2)c1-c1ccccc1 | -1.7% | 0.3 | 0.9% | 1.4% | 21.2%
CC(=O)c1sc2c(c1C)c(=O)n(-c1ccc(Cl)cc1)c(=O)n2Cc1cc(=O)n2cc(Cl)ccc2n1 | -0.3% | 17.4 | . | . | .
CC(=O)N1c2ccc(S(=O)(=O)N3CCCC3)cc2CC1C(=O)NCc1ccc(N(C)C)cc1 (centres undefined) | -12.0% | -34.5 | 6.57µM* | -13.2% | .
CCOc1cc(Cl)c(S(=O)(=O)n2ccnc2)cc1Cl | 0.1% | 7.3 | . | . | .
CCOC(=O)C1(C)NC(c2cccs2)C2C(=O)N(c3ccc(C)cc3)C(=O)C21 (centres undefined) | -4.9% | -6.1 | -41.9%[5.75 µM] | -6.9% | 5.1%
CCCCN(C=O)c1c(CC)nc2c(OCc3ccc(Cl)cc3Cl)cccn12 | . | -12.2 | . | . | .
CC1(C(=O)NS(=O)(=O)C2CC2)CCCN(C(=O)c2cccs2)C1 (centres undefined) | . | -60.9* | . | . | .
Nc1nnc(-c2ccc([N+](=O)[O-])o2)s1 | . | -17.6 | . | . | .
Nc1ccc(S(=O)(=O)Nc2ccccc2)cc1 | . | -2.2 | -0.5% | -8.4% | .
C=C1CCN(CC(=O)OC)S(=O)(=O)c2ccccc21 | 31.6µM* | 31.7 | ? | 3.4% | 6.2%
Nc1c(C(=O)NCCN2CCOCC2)c2nc3ccccc3nc2n1-c1ccccc1 | -28.7% | -68.5* | . | 9.28µM* | -28.1%
CCN(CCCl)c1cc(CN(C)C)cc(NC(=O)c2ccc(C(=O)Nc3cc(CN(C)C)cc(N(CC)CCCl)c3)cc2)c1 | . | -101.1* | . | . | .
Cc1ccc(C)c(C2=NNC(=NCc3ccccc3)SC2)c1 | -12.7% | -66.4* | ? | ? | -4.7%
O=C(COc1ccc(F)cc1Br)Nc1ccccc1N1CCOCC1 | -1.6% | -3.2 | ? | 10.4µM* | .
CCN(Cc1ccccc1)C(=O)CN1C(=O)COc2ccc(S(=O)(=O)N3CCOCC3)cc21 | 3.7% | 68.8 | . | . | .
SMILES | Sm TGR inh | HCMV antiviral | Pf growth 96h | Pf growth 48h | Giardia FBPA inh
CCOc1c(C(=O)CC)cc2c(C)cc(=O)oc2c1C | -25.9% | 9.9 | ? | 11.7µM* | -2.2%
COc1ccc(CCNC(=O)c2cc(C3CC3)nc3c2cnn3C(C)C)cc1OC | -2.7% | 0.0 | 2.33µM* | ? | .
COc1ccc2c3c([nH]c2c1)[C@H](CO)N(C(=O)c1cccnc1)CC31CN(C(=O)c2cccnc2)C1 | . | -1.8 | . | . | .
O=C(Cc1cc(=O)[nH][nH]1)N/N=C/c1c(Cl)cccc1Cl | 3.4% | -8.9 | ? | -4.9% | 3.5%
COc1cccc(Nc2nc(N)c([N+](=O)[O-])c(NCc3ccccc3)n2)c1 | 9.4% | ? | 11.7µM* | 4.65µM* | -5.3%
COc1ccc(C(O)c2nc3ccccc3n2C(C)C)cc1 (centres undefined) | 10.8% | -33.9 | -17.7% | ? | 10.8%
CCOC(=O)N1CCN(C(=O)c2ccc(S(=O)(=O)Nc3ccc(C)cc3)cc2)CC1 | . | -68.6* | . | . | .
O=C(CC1C(=O)NCCN1Cc1cccc(C(F)(F)F)c1)NC1CCCCCC1 (centres undefined) | 22.4µM* | . | -6.3% | -7.9% | .
Cc1ccc(Oc2ccc(NC(=O)C3=CC=CN4CCS(=O)(=O)N=C34)cc2)cc1 | 1.7% | 1.7 | ? | -18.2% | .
CC(NC(=O)C1CC12CCC2)c1ccccc1 (centres undefined) | 2.1% | -61.0* | 35.6% | 8.8% | 12.2%
C#Cc1ccc([C@@H]2C=C(C(=O)O)O[C@H](OCC)[C@H]2CCCO)cc1 | . | -0.4 | . | . | .
CC1CN(C(=O)c2cc(F)c(F)cc2Cl)CC(C)O1 (centres undefined) | . | 78.6 | . | . | .
CC1CCCN(C(=O)c2ccc(CNc3c(N4CCCCC4)c(=O)c3=O)cc2)C1 (centres undefined) | 1.6% | -29.5 | 24.8% | . | -4.0%
CCn1c(SCC(=O)N/N=C/C=C/c2ccco2)nc2ccccc21 | 14.1µM* | 28.2 | -0.8% | 28.8% | -29.7%
Cc1ccc(-n2c3c(c(=O)[nH]c2=O)C(C(F)(F)F)(C(F)(F)F)NC(=O)N3)cc1 | 1.2% | . | 29.9% | 40.0% | 9.3%
O=C1CCCCC1C(O)(C(=O)c1ccccc1)c1ccccc1 (centres undefined) | . | -16.1 | . | . | .
N#Cc1cc([N+](=O)[O-])ccc1NC(=O)COC(=O)CN1C(=O)C2CCCCC2C1=O (centres undefined) | . | 28.4 | . | . | .
COC(=O)C1=C(O)/C(=C\c2ccc(CNC(=O)C(=O)Nc3ccc(C)cc3)o2)N=C1C | 17.8µM* | 17.7 | 17.1% | 37.3% | ?
O=C(Nc1ccc(-c2ccccc2)cc1)c1ccco1 | 6.5% | -64.1* | 4.65µM* | -16.4% | 4.0%
COc1ccccc1Cc1c(-c2ccc(OC)c(OC)c2)nc2c(Cl)cc(C(F)(F)F)cn12 | . | 10.9 | . | . | .
Cc1ccc(C(c2nnnn2CCc2ccccc2)N2CCSCC2)cc1 (centres undefined) | 6.1% | ? | . | ? | -2.9%
Cc1ccc2c(c1)c(/C=C/c1cc[n+](C)cc1)c(C)n2C | -11.3% | -97.7* | 0.465µM* | 0.928µM* | -12.1%
CCn1nc(C(=O)OCC(=O)N2CCc3ccccc32)c2ccccc2c1=O | 20µM* | 60.7 | -2.5% | -2.3% | 14.7%
O=C(Nc1ccc(F)cc1)C1CCN(c2ncnc3c2nc2n3CCCCC2)CC1 | -8.3% | -8.9 | 20.7% | ? | .
CCOC(=O)C(CCCCOc1ccc([N+](=O)[O-])cc1)C(=O)OCC | 0.1% | -8.2 | ? | 16.0% | -3.6%
COc1ccc2c(c1)C(=O)[C@@H](OC(=O)NCc1ccco1)[C@H](c1ccc(OC)c(Br)c1)O2 | . | . | . | . | 4.5%

Screens as filed in PubChem.
